Outcome and AC50 data for three compounds are collected here from PubChem BioAssay (EPA / NIEHS).

Read-out in assay [1]: Interleukin-1 alpha (IL1a), IL1A (gene 3552)
The experiment in a line: BSK_KF3CT_IL1a: BioMAP Diversity Plus: KF3CT Assay for Interleukin-1 alpha (IL1a) Biomarker Activity (AID 2283070). The conditions noted are these: primary human keratinocytes with fibroblasts; actives raise or lower the signal. The method in brief:
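Readout is IL-1a level by ELISA, compared bidirectionally with DMSO as baseline. Cells: human keratinocytes co-cultured with foreskin fibroblasts, harvested 24 h post-dose.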

Read-out in assay [2]: TIMP metallopeptidase inhibitor 2 (TIMP2), TIMP2 (gene 7077)
Kind of assay: BSK_KF3CT_TIMP2: BioMAP Diversity Plus: KF3CT Assay for TIMP metallopeptidase inhibitor 2 (TIMP2) Biomarker Activity (AID 2283071). Conditions: primary human keratinocytes with fibroblasts; actives raise or lower the signal. The method in brief:
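TIMP-2 measured by ELISA at 24 h in human keratinocyte/fibroblast primary co-cultures exposed to chemicals. Both increases and decreases were fitted against DMSO. Parallel cultures were stained with SRB for total protein as an overt-cytotoxicity check.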

Read-out in assay [3]: Transforming growth factor beta 1 (TGFb1), TGFB1 (gene 7040)
The experiment in a line: BSK_KF3CT_TGFb1: BioMAP Diversity Plus: KF3CT Assay for Transforming growth factor beta 1 (TGFb1) Biomarker Activity (AID 2283072). Conditions: primary human keratinocytes with fibroblasts; actives raise or lower the signal. The method in brief: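 ELISA quantifies TGF-b1 at 24 h post-dose in a primary human skin co-culture of keratinocytes and fibroblasts, with gain or loss judged against DMSO. Parallel SRB total-protein staining flags overt cytotoxicity.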

Read-out in assay [4]: C-C motif chemokine 2 (Homo sapiens) (UniProt P13500)
The experiment in a line: BSK_KF3CT_MCP1: BioMAP Diversity Plus: KF3CT Assay for Monocyte Chemoattractant Protein 1 (MCP1/CCL2) Biomarker Activity (AID 2283073). Conditions: primary human keratinocytes with fibroblasts; actives raise or lower the signal. The method in brief:
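Keratinocytes and foreskin fibroblasts were co-cultured, dosed with chemical, and sampled 24 h later. MCP-1 was quantified by ELISA, and the endpoint was analyzed with bidirectional fitting using DMSO as negative control.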

Read-out in assay [5]: Matrix Metallopeptidase 9 (MMP9), MMP9 (gene 4318)
Kind of assay: BSK_KF3CT_MMP9: BioMAP Diversity Plus: KF3CT Assay for Matrix Metallopeptidase 9 (MMP9) Biomarker Activity (AID 2283074).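 On AC50: MMP9 protein level quantified by ELISA in the co-culture.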 The conditions noted are these: primary human keratinocytes with fibroblasts; actives raise or lower the signal. The method in brief:
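Values come from bidirectional fitting relative to DMSO of MMP-9 levels, which were measured by ELISA. Measurements were taken 24 h after chemical dosing of a keratinocyte and foreskin fibroblast co-culture.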

Read-out in assay [6]: urokinase plasminogen activator (uPA), PLAU (gene 5328)
Kind of assay: BSK_KF3CT_uPA: BioMAP Diversity Plus: KF3CT Assay for urokinase plasminogen activator (uPA) Biomarker Activity (AID 2283075). Conditions: primary human keratinocytes with fibroblasts; actives raise or lower the signal. The method in brief:
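Values derive from bidirectional fitting against DMSO controls. Keratinocyte/foreskin fibroblast co-cultures received chemical; 24 h later uPA was detected by ELISA, with SRB total-protein staining in parallel wells for overt cytotoxicity.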

Read-out in another assay: CD40, CD40 (gene 958)
The experiment in a line: BSK_LPS_CD40: BioMAP Diversity Plus: LPS Assay for CD40 Biomarker Activity (AID 2283076). Conditions: primary human HUVEC with PBMC; actives raise or lower the signal. The method in brief: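 CD40 signal, measured by ELISA, is fitted in both directions relative to DMSO vehicle. The system is an LPS-driven human vascular primary co-culture of endothelial cells and PBMC, sampled 24 h after compound addition.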

Read-out in assay [7]: E-selectin (Homo sapiens) (UniProt P16581)
The experiment in a line: BSK_LPS_Eselectin: BioMAP Diversity Plus: LPS Assay for Eselectin Biomarker Activity (AID 2283077). Conditions: primary human HUVEC with PBMC; actives raise or lower the signal. The method in brief:
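Signal of E-selectin, detected by ELISA, served as the endpoint; cells were umbilical vein endothelium with PBMC, read 24 h after treatment. DMSO defined baseline, and both increases and decreases were fitted.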

Read-out in assay [8]: Interleukin-8 (IL8), CXCL8 (gene 3576)
The experiment in a line: BSK_LPS_IL8: BioMAP Diversity Plus: LPS Assay for Interleukin-8 (IL8) Biomarker Activity (AID 2283078). The conditions noted are these: primary human HUVEC with PBMC; actives raise or lower the signal. The method in brief:
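Endothelial cells and PBMC from human donors are co-cultured, treated with chemicals and LPS, then assayed for IL-8 by ELISA after 24 h. Parallel SRB staining (0.1% SRB after 10% TCA fixation, 560 nm) flags cytotoxicity.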

A short description of assay [9]: BSK_LPS_SRB: Viability Assessment in the BioMAP Diversity Plus: LPS Assay (AID 2283079).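 Further: total protein by sulforhodamine B absorbance as a cytotoxicity measure; measured one day after compound addition; fitted in both directions against DMSO so loss or gain of signal counts.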 Conditions: primary human HUVEC with PBMC. The method in brief:
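Overt cytotoxicity was gauged by sulforhodamine B total-protein staining in a primary human vascular endothelial and mononuclear cell co-culture 24 h post-dosing. Activity was fitted in both directions relative to DMSO.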

Read-out in assay [10]: Interleukin-1 alpha (IL1a), IL1A (gene 3552)
Kind of assay: BSK_LPS_IL1a: BioMAP Diversity Plus: LPS Assay for Interleukin-1 alpha (IL1a) Biomarker Activity (AID 2283080). Conditions: primary human HUVEC with PBMC; actives raise or lower the signal. The method in brief:
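Measured: IL-1 alpha via ELISA at 24 h in LPS-activated human umbilical vein endothelium–PBMC co-culture. Baseline: DMSO, bidirectional fitting.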

Read-out in assay [11]: Monocyte Chemoattractant Protein-1 (MCP1), CCL2 (gene 6347)
Kind of assay: BSK_LPS_MCP1: BioMAP Diversity Plus: LPS Assay for Monocyte Chemoattractant Protein-1 (MCP1) Biomarker Activity (AID 2283081).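 On AC50: secreted MCP-1 protein quantified by ELISA in culture supernatant.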 Conditions: primary human HUVEC with PBMC; actives raise or lower the signal. The method in brief:
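LPS-stimulated HUVEC/PBMC co-culture; chemical, 24 h; MCP-1 by ELISA; bidirectional fit vs DMSO; cytotoxicity via SRB (0.1% stain, 10% TCA fix, 560 nm) in parallel wells.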

Assay [12] in a line: BSK_LPS_PGE2: BioMAP Diversity Plus: LPS Assay for Prostaglandin E2 (PGE2) Biomarker Activity (AID 2283082). The conditions noted are these: primary human HUVEC with PBMC; actives raise or lower the signal. The method in brief: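 PGE2 release measured by ELISA in an LPS-activated co-culture of human umbilical vein endothelial cells and peripheral blood mononuclear cells, read at 24 h post-dosing. DMSO served as baseline for bidirectional curve fitting.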

Read-out in assay [13]: Macrophage colony-stimulating factor (MCSF), CSF1 (gene 1435)
The experiment in a line: BSK_LPS_MCSF: BioMAP Diversity Plus: LPS Assay for Macrophage colony-stimulating factor (MCSF) Biomarker Activity (AID 2283083). Conditions: primary human HUVEC with PBMC; actives raise or lower the signal. The method in brief: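 Compound is added to a human vascular primary co-culture of umbilical vein endothelium and blood mononuclear cells. After 24 h, M-CSF is quantified by ELISA. Signal changes are fitted in both directions against DMSO.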

Read-out in assay [14]: Tissue Factor, F3 (gene 2152)
Kind of assay: BSK_LPS_TissueFactor: BioMAP Diversity Plus: LPS Assay for Tissue Factor Biomarker Activity (AID 2283084). The conditions noted are these: primary human HUVEC with PBMC; actives raise or lower the signal. The method in brief:
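In this co-culture system of umbilical vein endothelium with PBMC, stimulated with LPS, cell-surface CD142 is detected by ELISA at 24 h. Endpoint values derive from bidirectional fitting, DMSO serving as baseline.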

Read-out in assay [15]: Tumor necrosis factor (Homo sapiens) (UniProt P01375)
The experiment in a line: BSK_LPS_TNFa: BioMAP Diversity Plus: LPS Assay for Tumour Necrosis Factor alpha (TNFa) Biomarker Activity (AID 2283085).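 On AC50: TNFa protein level quantified by ELISA in the co-culture.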 The conditions noted are these: primary human HUVEC with PBMC; actives raise or lower the signal. The method in brief:
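TNFa was quantified by ELISA in LPS-activated co-cultures of human endothelial cells and PBMC, 24 h post-dosing. Both increases and decreases versus DMSO were fitted.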

Read-out in assay [16]: Vascular cell adhesion molecule 1 (VCAM1), VCAM1 (gene 7412)
Kind of assay: BSK_LPS_VCAM1: BioMAP Diversity Plus: LPS Assay for Vascular cell adhesion molecule 1 (VCAM1) Biomarker Activity (AID 2283086). Conditions: primary human HUVEC with PBMC; actives raise or lower the signal. The method in brief: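 VCAM-1 quantified by ELISA in an LPS-activated co-culture of human endothelial cells and peripheral blood mononuclear cells, read 24 h post-treatment. Fitted in both directions versus DMSO; parallel SRB staining flags overt cytotoxicity.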

Read-out in the next assay: CD38, CD38 (gene 952)
Kind of assay: BSK_SAg_CD38: BioMAP Diversity Plus: SAg Assay for CD38 Biomarker Activity (AID 2283087). The conditions noted are these: primary human HUVEC with PBMC; actives raise or lower the signal. The method in brief:
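CD38 quantified by ELISA (fluorescence) in a superantigen-activated endothelial cell–PBMC co-culture at 24 h post-dose. Activity fitted in both directions relative to DMSO; parallel SRB and Alamar Blue cytotoxicity read-outs.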

Read-out in another assay: CD69, CD69 (gene 969)
The experiment in a line: BSK_SAg_CD69: BioMAP Diversity Plus: SAg Assay for CD69 Biomarker Activity (AID 2283089).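 On AC50: cell surface CD69 protein quantified by ELISA with fluorescence detection.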 Conditions: primary human HUVEC with PBMC; actives raise or lower the signal. The method in brief:
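HUVEC co-cultured with PBMC were dosed with chemical, and CD69 was measured by ELISA with fluorescence read-out 24 h later. Bidirectional curve fitting used DMSO as negative control and activity baseline.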

Activity calls are given as the source filed them. How the source made its calls: active means hit-call score of the fitted dose curve at least 0.9, where 1 is the maximum; inactive means score below 0.9.

E-selectin (Homo sapiens), sequence (P16581 whole entry, looked up): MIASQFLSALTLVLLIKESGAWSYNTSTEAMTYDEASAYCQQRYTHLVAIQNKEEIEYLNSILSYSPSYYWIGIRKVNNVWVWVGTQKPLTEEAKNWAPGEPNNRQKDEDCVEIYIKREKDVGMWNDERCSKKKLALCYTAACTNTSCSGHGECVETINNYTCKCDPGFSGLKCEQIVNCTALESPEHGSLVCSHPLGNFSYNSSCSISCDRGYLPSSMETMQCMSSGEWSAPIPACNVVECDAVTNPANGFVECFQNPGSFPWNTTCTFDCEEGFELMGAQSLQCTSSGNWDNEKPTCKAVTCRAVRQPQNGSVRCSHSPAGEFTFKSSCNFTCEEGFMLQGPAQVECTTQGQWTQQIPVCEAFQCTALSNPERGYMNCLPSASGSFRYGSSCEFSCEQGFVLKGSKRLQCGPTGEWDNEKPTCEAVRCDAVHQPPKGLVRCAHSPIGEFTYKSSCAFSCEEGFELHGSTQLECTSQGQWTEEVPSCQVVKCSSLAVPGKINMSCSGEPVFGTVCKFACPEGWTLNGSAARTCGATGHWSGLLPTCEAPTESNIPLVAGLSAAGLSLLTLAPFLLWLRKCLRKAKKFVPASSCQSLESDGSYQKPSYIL
Tumor necrosis factor (Homo sapiens), sequence (P01375 whole entry, looked up): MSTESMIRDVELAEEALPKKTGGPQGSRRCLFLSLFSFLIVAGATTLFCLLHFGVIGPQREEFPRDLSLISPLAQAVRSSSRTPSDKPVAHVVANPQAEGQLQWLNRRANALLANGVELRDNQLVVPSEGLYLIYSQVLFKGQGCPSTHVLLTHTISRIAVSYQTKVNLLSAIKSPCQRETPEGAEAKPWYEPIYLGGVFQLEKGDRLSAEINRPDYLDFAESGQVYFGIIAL

Regarding `CNC(=O)Oc1cccc2c1OC(C)(C)O2`, the result in [1], in assay [2], in assay [3], in assay [4], in assay [5] and in assay [6] was inactive. Further, the outcome in [9] was “inactive”; in assay [10], “inactive”; in assay [11], “inactive”; in assay [12], “inactive”; in [14], “inactive”; with CD69, CD69 (gene 969) it was “inactive”. Besides, the AC50 (in general, the concentration at which the activity in the assay is half-maximal) with CD40, CD40 (gene 958) is 13.6 µM (active); in assay [7], 20 µM (active); in assay [8], 25.2 µM (active); in assay [13], 20 µM (active); in assay [15], 32.9 µM (active); in [16], 20 µM (active). Moreover, the AC50 in the assay with CD38, CD38 (gene 952) is 35.1 µM (active).
As for `CCCOCC(=Nc1ccc(Cl)cc1C(F)(F)F)n1ccnc1`, the AC50 was 36.4 µM (active) in [1]; 31.7 µM (active) in assay [2]; 31.1 µM (active) in assay [3]; 31.3 µM (active) in assay [4]; 28 µM (active) in assay [5]; 33.2 µM (active) in [6]. Moreover, the AC50 with CD40, CD40 (gene 958) is 22.3 µM (active); in assay [7], 16.2 µM (active); in assay [8], 32.5 µM (active); in [9], 31.4 µM (active); in assay [10], 31.8 µM (active); in assay [11] it was 33.3 µM (active). The AC50 was 20.9 µM (active) in assay [13]; 29.2 µM (active) in assay [14]; 31.3 µM (active) in assay [15]; 29 µM (active) in [16]; 18.9 µM (active) with CD69, CD69 (gene 969). Also, the outcome in assay [12] was inactive.
Consider `C[Si](Cn1cncn1)(c1ccc(F)cc1)c1ccc(F)cc1`, for which the result in assay [1], in assay [2], in [3], in assay [4], in assay [5] and in assay [6] was inactive. The outcome is “inactive” with CD40, CD40 (gene 958); “inactive” in assay [8]; “inactive” in assay [9]; “inactive” in assay [10]; “inactive” in assay [11]; “inactive” in assay [14]. For the same compound, the outcome was “inactive” in [15]; “inactive” in [16]; “inactive” with CD69, CD69 (gene 969). Also, the AC50 is 15 µM (active) in assay [7]; 1.62 µM (active) in assay [12]; 14.7 µM (active) in [13]; 29.9 µM (active) with CD38, CD38 (gene 952).
